Experimental data taken from PubChem BioAssay (Tox21).
Inconclusive results are not listed. The source made the active and inactive calls. Unless noted, calls follow the shape of the dose curve; as a rule, active = well fitted curve in the direction sought with a large enough effect in the repeat runs; inconclusive = weak or mixed curves; inactive = no such curve, though single readings can be large; an effect the other way counts as inactive or inconclusive.

How the values were obtained:
[1] = qHTS assay to identify aromatase inhibitors - cell viability counter screen (AID 743084);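 also: cells stimulated with testosterone during compound exposure; nearly all actives have a fitted effect of over 55% in size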
[2] = molecular target: Aryl hydrocarbon receptor (Homo sapiens) (UniProt P35869); experiment: qHTS assay to identify small molecule that activate the aryl hydrocarbon receptor (AhR) signaling pathway (AID 743085);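 also: HG2L7.5c1 human HepG2 liver cells with stably integrated DRE-driven firefly reporter; series mostly up to about 70 µM; nearly all actives have a fitted effect of over 15% in size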
Aryl hydrocarbon receptor (Homo sapiens), sequence (P35869 whole entry, looked up): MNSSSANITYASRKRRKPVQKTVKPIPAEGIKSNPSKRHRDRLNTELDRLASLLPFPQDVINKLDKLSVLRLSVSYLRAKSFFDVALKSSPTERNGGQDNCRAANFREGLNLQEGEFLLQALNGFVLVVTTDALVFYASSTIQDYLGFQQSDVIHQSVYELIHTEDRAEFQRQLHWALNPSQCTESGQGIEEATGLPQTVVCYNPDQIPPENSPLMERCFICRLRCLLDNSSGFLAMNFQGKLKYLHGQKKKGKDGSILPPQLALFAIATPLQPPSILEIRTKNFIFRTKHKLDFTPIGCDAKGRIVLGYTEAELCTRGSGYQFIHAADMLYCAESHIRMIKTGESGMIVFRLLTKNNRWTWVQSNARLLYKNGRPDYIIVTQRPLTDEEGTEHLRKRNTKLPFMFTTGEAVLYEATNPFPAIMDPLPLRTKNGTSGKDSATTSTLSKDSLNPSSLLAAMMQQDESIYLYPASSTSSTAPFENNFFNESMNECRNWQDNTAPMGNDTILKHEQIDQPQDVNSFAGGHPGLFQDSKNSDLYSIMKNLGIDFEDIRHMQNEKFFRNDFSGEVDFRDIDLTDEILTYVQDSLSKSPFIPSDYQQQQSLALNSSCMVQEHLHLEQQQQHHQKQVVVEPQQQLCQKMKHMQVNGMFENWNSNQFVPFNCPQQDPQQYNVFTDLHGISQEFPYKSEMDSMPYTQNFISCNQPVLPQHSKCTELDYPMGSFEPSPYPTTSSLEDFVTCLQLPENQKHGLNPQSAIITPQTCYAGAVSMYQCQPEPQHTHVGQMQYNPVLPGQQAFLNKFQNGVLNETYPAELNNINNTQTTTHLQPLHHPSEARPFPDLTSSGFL
How it was run: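 Steps: seed HepG2-AhR-luc cells; allow 5 h at 37C; pin-transfer test compound or vehicle; incubate 24 h at 37C; add viability dye (30 min, 37C) and read fluorescence; add luciferase substrate (30 min, RT) and read luminescence.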

[3] = qHTS assay to identify small molecule that activate the aryl hydrocarbon receptor (AhR) signaling pathway - cell viability counter screen (AID 743086);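 also: HepG2 liver cells carrying the AhR DRE luciferase reporter; series mostly up to about 70 µM; nearly all actives have a fitted effect of over 45% in size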
How it was run: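 Cytotoxicity counter screen: CellTiter-Fluor signal (30 min, 37 C) in 4000 HepG2 cells/well carrying the DRE-luciferase reporter, following 24 h compound exposure at 37 C.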

[4] = molecular target: Peroxisome proliferator-activated receptor gamma (Homo sapiens) (UniProt P37231); experiment: qHTS assay to identify small molecule agonists of the peroxisome proliferator-activated receptor gamma (PPARg) signaling pathway (AID 743094; active = well fitted activation curve with a large enough effect in the signal ratio in the repeat runs, not every such curve was filed as active; the % refers to the signal ratio)
Peroxisome proliferator-activated receptor gamma (Homo sapiens), sequence (P37231 whole entry, looked up): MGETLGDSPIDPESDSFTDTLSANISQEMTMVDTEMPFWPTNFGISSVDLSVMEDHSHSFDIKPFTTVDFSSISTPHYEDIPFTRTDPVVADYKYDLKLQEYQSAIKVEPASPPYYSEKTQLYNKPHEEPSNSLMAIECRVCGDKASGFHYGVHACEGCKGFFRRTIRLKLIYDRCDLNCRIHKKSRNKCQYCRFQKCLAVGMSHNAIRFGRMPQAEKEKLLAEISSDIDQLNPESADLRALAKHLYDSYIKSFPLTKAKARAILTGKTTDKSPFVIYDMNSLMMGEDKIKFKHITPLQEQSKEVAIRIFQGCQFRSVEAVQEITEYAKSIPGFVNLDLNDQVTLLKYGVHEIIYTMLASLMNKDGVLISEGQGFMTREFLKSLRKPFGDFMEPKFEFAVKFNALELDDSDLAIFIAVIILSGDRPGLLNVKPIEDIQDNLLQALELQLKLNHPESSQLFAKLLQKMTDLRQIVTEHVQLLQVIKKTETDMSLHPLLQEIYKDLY
How it was run: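 HEK293H PPARg-bla cells, 5 h settle at 37C/5% CO2; compound (DMSO) 17 h, 37C; B/G FRET substrate 1 h RT; fluorescence intensity read-out. qHTS format.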

[5] = molecular target: Peroxisome proliferator-activated receptor gamma (Homo sapiens) (UniProt P37231); experiment: qHTS assay to identify small molecule antagonists of the peroxisome proliferator-activated receptor gamma (PPARg) signaling pathway (AID 743191; calls by dose curve; also: series mostly up to about 63 µM; nearly all actives have a fitted effect of over 30% in size)
How it was run: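 Beta-lactamase reporter under UAS control in HEK293H PPARg-bla cells; compound treatment 17 h at 37C. Read-out: fluorescence intensity after 1 h room-temperature incubation with LiveBLAzer B/G FRET substrate.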

[6] = qHTS assay to identify small molecule antagonists of the peroxisome proliferator-activated receptor gamma (PPARg) signaling pathway - cell viability counter screen (AID 743194); also: nearly all actives have a fitted effect of over 55% in size
How it was run: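 Viability was measured as CellTiter-Glo luminescence in GeneBLAzer PPARg UAS-bla HEK293H cells. These cells had been exposed 17 h at 37 C to compounds together with rosiglitazone at 50 nM final, with the beta-lactamase readout taken in the same wells.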

[7] = qHTS assay for small molecule agonists of the antioxidant response element (ARE) signaling pathway (AID 743202; active = well fitted activation curve with a large enough effect in the signal ratio in the repeat runs, not every such curve was filed as active; the % refers to the signal ratio)
How it was run: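 Beta-lactamase reporter activity, read as fluorescence intensity, reflects ARE/Nrf2 pathway induction in HepG2 cells after 16 h compound exposure at 37 C; substrate loading was 2 h at room temperature.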

[8] = qHTS assay for small molecule agonists of the antioxidant response element (ARE) signaling pathway - cell viability counter screen (AID 743203; calls by dose curve; also: nearly all actives have a fitted effect of over 55% in size)
How it was run: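 Luminescence read-out (CellTiter-Glo, 30 min at room temperature) measured cell viability in the same wells as the ARE beta-lactamase reporter. HepG2 ARE-bla cells were treated with compounds for 16 hrs at 37C/5% CO2.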

[9] = qHTS assay for small molecule activators of the heat shock response signaling pathway - cell viability counter screen (AID 743209); also: nearly all actives have a fitted effect of over 50% in size
How it was run: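 HSE-bla HeLa; 1500 cells/well; overnight 37 C, 5% CO2; compound 5 h 37 C; LiveBLAzer B/G substrate 2.5 h RT; CellTiter-Glo 30 min RT; luminescence.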

[10] = qHTS assay for small molecule activators of the heat shock response signaling pathway (AID 743210; active = well fitted activation curve with a large enough effect in the signal ratio in the repeat runs, with a control signal flat, not every such curve was filed as active; the % refers to the signal ratio;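 also: HeLa cells with beta-lactamase reporter driven by heat shock elements; series mostly up to about 63 µM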)
How it was run: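 Fluorescence from a cleaved B/G FRET substrate (2.5 h, room temp) reports HSE-driven beta-lactamase in HeLa cells treated 5 h at 37 C with DMSO-dissolved compounds.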

[11] = qHTS assay to identify small molecule agonists of the peroxisome proliferator-activated receptor delta (PPARd) signaling pathway - cell viability counter screen (AID 743211); also: nearly all actives have a fitted effect of over 55% in size
How it was run: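 Viability of GeneBLAzer PPARd UAS-bla HEK293H cells was assessed after 17 h compound incubation at 37C, using CellTiter-Glo reagent added after the reporter read and luminescence recorded 30 min later.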

[12] = molecular target: Peroxisome proliferator-activated receptor delta (Homo sapiens) (UniProt Q03181); experiment: qHTS assay to identify small molecule agonists of the peroxisome proliferator-activated receptor delta (PPARd) signaling pathway (AID 743212; calls by dose curve)
Peroxisome proliferator-activated receptor delta (Homo sapiens), sequence (Q03181 whole entry, looked up): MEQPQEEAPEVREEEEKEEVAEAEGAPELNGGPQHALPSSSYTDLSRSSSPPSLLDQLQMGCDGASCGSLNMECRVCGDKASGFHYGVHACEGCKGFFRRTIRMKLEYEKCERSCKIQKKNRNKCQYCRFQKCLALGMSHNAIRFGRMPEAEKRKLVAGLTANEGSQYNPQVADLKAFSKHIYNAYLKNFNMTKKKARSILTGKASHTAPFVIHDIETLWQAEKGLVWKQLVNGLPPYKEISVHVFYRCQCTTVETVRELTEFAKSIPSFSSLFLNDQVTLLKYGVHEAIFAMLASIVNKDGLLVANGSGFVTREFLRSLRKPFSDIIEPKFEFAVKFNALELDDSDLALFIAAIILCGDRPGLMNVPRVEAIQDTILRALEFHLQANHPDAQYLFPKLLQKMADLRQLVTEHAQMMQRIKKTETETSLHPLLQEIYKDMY
How it was run: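 Steps: seed PPARd-bla HEK293H cells; incubate 5 h, 37 C, 5% CO2; add compounds in DMSO; incubate, 37 C; add LiveBLAzer B/G FRET substrate; hold 2 h at room temperature; measure fluorescence.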

[13] = molecular target: Bile acid receptor (Homo sapiens) (UniProt Q96RI1); experiment: qHTS assay to identify small molecule antagonists of the farnesoid-X-receptor (FXR) signaling pathway (AID 743217; active = well fitted inhibition curve with a large enough effect in the signal ratio in the repeat runs, not every such curve was filed as active; the % refers to the signal ratio)
Bile acid receptor (Homo sapiens), sequence (Q96RI1 whole entry, looked up): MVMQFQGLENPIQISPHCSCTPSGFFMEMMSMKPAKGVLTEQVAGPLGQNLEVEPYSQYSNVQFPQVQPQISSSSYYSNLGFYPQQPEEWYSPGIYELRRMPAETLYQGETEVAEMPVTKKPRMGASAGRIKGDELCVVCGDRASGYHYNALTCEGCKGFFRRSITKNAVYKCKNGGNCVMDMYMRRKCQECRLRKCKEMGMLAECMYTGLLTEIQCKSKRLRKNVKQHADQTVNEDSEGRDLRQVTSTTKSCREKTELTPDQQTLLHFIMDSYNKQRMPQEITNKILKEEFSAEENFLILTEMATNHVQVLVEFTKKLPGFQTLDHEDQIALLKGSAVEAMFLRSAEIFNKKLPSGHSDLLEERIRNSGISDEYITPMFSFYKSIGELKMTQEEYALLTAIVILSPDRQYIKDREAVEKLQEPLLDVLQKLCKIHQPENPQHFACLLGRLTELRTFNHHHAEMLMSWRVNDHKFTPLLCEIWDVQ
How it was run: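 Read-out: beta-lactamase FRET fluorescence (LiveBLAzer B/G substrate, 2 h, room temperature) in GeneBLAzer FXR-UAS-bla HEK 293T cells. Compounds were co-dosed with 50 uM chenodeoxycholic acid (final) and incubated 16 h at 37 °C.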

[14] = qHTS assay to identify small molecule agonists of the farnesoid-X-receptor (FXR) signaling pathway - cell viability counter screen (AID 743218); also: nearly all actives have a fitted effect of over 45% in size
How it was run: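 Luminescence from CellTiter-Glo, read after 30 min at RT, reports viability of GeneBLAzer FXR-UAS-bla HEK 293T cells treated 16 h with compounds in the wells used for the beta-lactamase reporter.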

[15] = molecular target: Bile acid receptor (Homo sapiens) (UniProt Q96RI1); experiment: qHTS assay to identify small molecule agonists of the farnesoid-X-receptor (FXR) signaling pathway (AID 743220; active = well fitted activation curve with a large enough effect in the signal ratio in the repeat runs, not every such curve was filed as active; the % refers to the signal ratio)
How it was run: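 FXR-UAS-bla HEK 293T cells carrying a UAS-driven beta-lactamase reporter were plated for 5 h at 37C/5% CO2, then exposed to DMSO-dissolved Tox21 10K compounds for 16 h at 37C. A LiveBLAzer B/G FRET substrate was loaded for 2 h at room temperature before fluorescence reading.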

[16] = qHTS assay to identify small molecule antagonists of the farnesoid-X-receptor (FXR) signaling pathway - cell viability counter screen (AID 743221; active = well fitted cell-killing curve with a large enough effect in the repeat runs, not every such curve was filed as active; also: nearly all actives have a fitted effect of over 50% in size)
How it was run: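 Quantitative HTS of the Tox21 10K library run in parallel with the beta-lactamase reporter read. HEK 293T cells carrying a UAS-driven bla reporter got compound and 50 uM CDCA (final) for 16 h; ATP-based luminescence followed.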

[17] = molecular target: Vitamin D3 receptor (Homo sapiens) (UniProt P11473); experiment: qHTS assay to identify small molecule agonists of the vitamin D receptor (VDR) signaling pathway (AID 743222; calls by dose curve)
Vitamin D3 receptor (Homo sapiens), sequence (P11473 whole entry, looked up): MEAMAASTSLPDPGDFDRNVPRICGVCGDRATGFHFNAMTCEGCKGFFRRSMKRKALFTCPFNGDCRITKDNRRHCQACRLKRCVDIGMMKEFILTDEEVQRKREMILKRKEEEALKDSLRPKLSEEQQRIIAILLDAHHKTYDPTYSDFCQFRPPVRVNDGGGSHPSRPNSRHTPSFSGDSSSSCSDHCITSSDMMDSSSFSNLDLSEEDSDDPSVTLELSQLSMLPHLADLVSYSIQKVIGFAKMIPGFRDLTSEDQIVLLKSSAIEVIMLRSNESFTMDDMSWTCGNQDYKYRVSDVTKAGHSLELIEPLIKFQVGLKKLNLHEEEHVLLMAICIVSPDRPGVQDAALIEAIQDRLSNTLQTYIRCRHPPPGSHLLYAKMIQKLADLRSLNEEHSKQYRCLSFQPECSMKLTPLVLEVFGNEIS
How it was run: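 Beta-lactamase reporter readout (LiveBLAzer B/G FRET, 2 h RT) in VDR-bla cells after 16 h compound treatment at 37C, 5% CO2; cells pre-incubated 4 h before pin transfer of DMSO solutions.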

[18] = molecular target: Vitamin D3 receptor (Homo sapiens) (UniProt P11473); experiment: qHTS assay to identify small molecule antagonists of the vitamin D receptor (VDR) signaling pathway (AID 743223; active = well fitted inhibition curve with a large enough effect in the signal ratio in the repeat runs, not every such curve was filed as active; the % refers to the signal ratio)
How it was run: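 Fluorescence from LiveBLAzer B/G FRET substrate, read after 2 h at room temperature, reflects beta-lactamase reporter activity in VDR-bla cells treated 16 h at 37C with compounds and agonist 1alpha,25-dihydroxyvitamin D3 (3 nM final).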

[19] = qHTS assay to identify small molecule antagonists of the peroxisome proliferator-activated receptor delta (PPARd) signaling pathway - cell viability counter screen (AID 743213); also: nearly all actives have a fitted effect of over 50% in size
How it was run: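 Viability counter-screen, qHTS format: PPARd-bla HEK293H, L165041 300 nM final, 17 h compound exposure at 37 C, CellTiter-Glo luminescence after 30 min RT.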

[20] = molecular target: Peroxisome proliferator-activated receptor delta (Homo sapiens) (UniProt Q03181); experiment: qHTS assay to identify small molecule antagonists of the peroxisome proliferator-activated receptor delta (PPARd) signaling pathway (AID 743215; active = well fitted inhibition curve with a large enough effect in the signal ratio in the repeat runs, not every such curve was filed as active; the % refers to the signal ratio;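 also: cells stimulated with agonist L165041 at 300 nM final during compound exposure; series mostly up to about 62 µM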)
How it was run: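 HEK293H GeneBLAzer PPARd UAS-bla reporter cells; cpd + L165041 300 nM final, 17 h 37 C; LiveBLAzer B/G FRET substrate 2 h RT; fluorescence intensity read-out. Antagonist mode.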

Measured: Potency

O=C(O)[C@H](O)c1ccccc1
not listed: [19] | [20]
inactive: all other assays above

O=C(Cn1ccnc1[N+](=O)[O-])NCc1ccccc1
not listed: [15] | [17] | [18]
inactive: all other assays above

CCCCCCCCCCCCCCCCCCOCCO
not listed: [15] | [18] | [19]
inactive: all other assays above

CCCCCCC1(C)CCC(=O)O1 (stereo unspecified)
not listed: [13] | [15] | [19] | [20]
inactive: all other assays above

CC(C)Nc1ccccc1
not listed: [13] | [15]
inactive: all other assays above

CC(C)Cn1cnc2c1c(=O)n(C)c(=O)n2C
not listed: [16] | [18]
inactive: all other assays above

CO[Si](CCCn1c(=O)n(CCC[Si](OC)(OC)OC)c(=O)n(CCC[Si](OC)(OC)OC)c1=O)(OC)OC
not listed: [12] | [13] | [14] | [15]
inactive: all other assays above

CC(=O)OC1CCCCC1C(C)(C)C (stereo unspecified)
not listed: [13] | [14] | [15] | [20]
inactive: all other assays above
